# Measurements as given in the supplement of paper PMC6763611.
# Tested on: Plasmodium falciparum NF54
# Assay: growth inhibition relative to untreated control; higher = more inhibition
# Conditions: 5 µM; MM + chorismate end-products (CM screening medium); 72 h
# Outline: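 Growth inhibition was measured by SYBR Green fluorescence, normalised to untreated wells and corrected for background from uninfected erythrocytes. The parasites were P. falciparum NF54 ring stages (1% hematocrit, 1% parasitemia) exposed to single 5 μM or 1 μM doses of test compounds for 72 h at 37 °C, in either minimal RPMI or minimal RPMI containing 2.2 μM folate, 7.3 μM pABA, 7.3 μM pHBA, 111 μM tyrosine, 90 μM phenylalanine and tryptophan.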
row,SMILES,growth inhibition [%]
1,Cc1ccc(NC(=O)c2cc(S(=O)(=O)NC(C)(C)C)ccc2C)nc1,93
2,C[C@H](C(N)=O)N1CCCC[C@H]1c1ccc(OCc2cccc(F)c2)cc1,< 0
3,Cc1nnc(NCc2cccc(Cl)c2)c2ccccc12,4.67
4,N=C(N)c1ccc(OCCCCCOc2ccc(C(=N)N)cc2)cc1,99.4
5,NC(CC(=O)c1ccc(Cl)cc1Cl)C(Cl)(Cl)Cl (stereo unspecified),18.3
6,Cc1ccc2oc(-c3cc(NC(=O)Cc4ccccc4)ccc3Cl)nc2c1,26.4
7,COc1cc(C2=NCCN2)cc2cc(-c3ccc(C4=NCCN4)cc3)oc12,98.4
8,O=C(NC1=NCCS1)c1sc2cc(F)ccc2c1Cl,< 0
9,CCCCOC(=O)Nc1cc2nc(C3CCCCC3)[nH]c2cc1N1CCCC1,85.8
10,COc1ccc(-c2nc(-c3cccc(NC(=O)Cc4ccc(F)cc4)c3)no2)cc1OC,91.6
11,CC(Oc1ccccc1)C(=O)Nc1nc(-c2ccccn2)cs1 (stereo unspecified),68.6
12,Cc1ccc(S(=O)(=O)N2CCN(C(=O)c3cc(-c4ccccc4)n[nH]3)CC2)cc1,82.9
13,c1cncc(NCc2ccc(-c3cc4ccncc4cc3OC3CCNCC3)s2)c1,> 100
14,c1ccc(Oc2ccc(-c3cc(CN4CCOCC4)[nH]n3)cc2)cc1,< 0
15,CS(=O)(=O)c1ccc(C(=O)N(CC2CCCO2)c2nc3ccccc3s2)cc1[N+](=O)[O-] (stereo unspecified),72.3
16,CC(C)(C)C(=O)N(CCCCCCN1C[C@H](O)[C@@H](O)[C@H](O)[C@H]1CO)C1CCCCCC1,< 0
17,Cc1nn(C(=O)Nc2cccc(C(F)(F)F)c2)c(C)c1Sc1ncccn1,80.1
18,Cc1cc(C(=O)Nc2cnn(Cc3ccc(Cl)cc3Cl)c2)no1,88.6
19,COc1cccc(-c2cc3c(Nc4cccnc4)nccc3[nH]2)c1,94.2

row,SMILES,growth inhibition [%]
1,O=C1N(Cc2cc3ccccc3s2)CC2CN(Cc3ccccc3)CCN12 (stereo unspecified),96.5
2,Nc1ncnc2c1ncn2[C@@H]1O[C@H](COS(=O)(=O)NC(=O)c2ccccc2O)[C@@H](O)[C@H]1O,< 0
3,CC[C@@H](CO)NCCN[C@@H](CC)CO,0.997
4,O=C(Nc1cnc2ccccc2c1)c1cccc(-n2cnnn2)c1,86.9
5,COCC(C)NC(=O)CSc1ncnc2sc(-c3ccccc3)cc12 (stereo unspecified),< 0
6,O=C(Nc1nnc(S)s1)c1cc(Br)ccc1Cl,< 0
7,O=C(NCCN1CCCC1)c1cc(NCCN2CCOCC2)nc2ccc(Cl)cc12,92.2
8,Brc1cncc(-c2cc(NCCCn3ccnc3)nc(-c3ccccc3)n2)c1,91.2
9,COC(=O)c1c(NC(=O)c2c(F)c(F)c(F)c(F)c2F)sc2c1CCCCC2,< 0
10,CNC(=O)C1Cc2c([nH]c3cc(Cl)ccc23)C2(CCN(CCc3ccccc3)CC2)N1 (stereo unspecified),92.8
11,COc1ccc(Cl)cc1NC(=O)CN(C)C(=O)c1cnn(-c2ccccc2)n1,85
12,Cc1nn(C)cc1C(C)Nc1nncc(-c2ccc(C(F)(F)F)cc2)n1 (stereo unspecified),99.9
13,COC(=O)c1ccc(F)cc1NS(=O)(=O)c1cccc(-c2cnn(Cc3ccccc3)c2)c1,9.57
14,CNC(=O)c1nn(C)c2c1C(C)(C)Cc1cnc(Nc3ccc(N4CCN(C)CC4)cc3)nc1-2,88
15,c1coc(CNc2nc(N3CCCCC3)nc3ccccc23)c1,67.2
16,CC(C)(C)c1cnc(NC(=O)c2ccccc2O)s1,51.6
17,c1cc(C2=NCCN2)cc(-c2cc(-c3ccc(C4=NCCN4)cc3)no2)c1,97.8
18,Cc1ccc(-c2nc(CN(Cc3ccccn3)C(C)C)cs2)o1,81.7
19,O=C([C@@H](c1ccc(Cl)cc1)c1cccnc1)N1CCN(c2ccc(C(F)(F)F)cc2)CC1,< 0

# Same assay, conditions: 5 µM; minimal medium (MM); 72 h
row,SMILES,growth inhibition [%]
1,Cc1ccc(NC(=O)c2cc(S(=O)(=O)NC(C)(C)C)ccc2C)nc1,94.5
2,C[C@H](C(N)=O)N1CCCC[C@H]1c1ccc(OCc2cccc(F)c2)cc1,< 0
3,Cc1nnc(NCc2cccc(Cl)c2)c2ccccc12,< 0
4,N=C(N)c1ccc(OCCCCCOc2ccc(C(=N)N)cc2)cc1,94
5,NC(CC(=O)c1ccc(Cl)cc1Cl)C(Cl)(Cl)Cl (stereo unspecified),23
6,Cc1ccc2oc(-c3cc(NC(=O)Cc4ccccc4)ccc3Cl)nc2c1,< 0
7,COc1cc(C2=NCCN2)cc2cc(-c3ccc(C4=NCCN4)cc3)oc12,100
8,O=C(NC1=NCCS1)c1sc2cc(F)ccc2c1Cl,< 0
9,CCCCOC(=O)Nc1cc2nc(C3CCCCC3)[nH]c2cc1N1CCCC1,5.52
10,COc1ccc(-c2nc(-c3cccc(NC(=O)Cc4ccc(F)cc4)c3)no2)cc1OC,80.9
11,CC(Oc1ccccc1)C(=O)Nc1nc(-c2ccccn2)cs1 (stereo unspecified),38.2
12,Cc1ccc(S(=O)(=O)N2CCN(C(=O)c3cc(-c4ccccc4)n[nH]3)CC2)cc1,88.6
13,c1cncc(NCc2ccc(-c3cc4ccncc4cc3OC3CCNCC3)s2)c1,84.2
14,c1ccc(Oc2ccc(-c3cc(CN4CCOCC4)[nH]n3)cc2)cc1,11.1
15,CS(=O)(=O)c1ccc(C(=O)N(CC2CCCO2)c2nc3ccccc3s2)cc1[N+](=O)[O-] (stereo unspecified),55.5
16,CC(C)(C)C(=O)N(CCCCCCN1C[C@H](O)[C@@H](O)[C@H](O)[C@H]1CO)C1CCCCCC1,< 0
17,Cc1nn(C(=O)Nc2cccc(C(F)(F)F)c2)c(C)c1Sc1ncccn1,39.2
18,Cc1cc(C(=O)Nc2cnn(Cc3ccc(Cl)cc3Cl)c2)no1,87.4
19,COc1cccc(-c2cc3c(Nc4cccnc4)nccc3[nH]2)c1,94.8

row,SMILES,growth inhibition [%]
1,O=C1N(Cc2cc3ccccc3s2)CC2CN(Cc3ccccc3)CCN12 (stereo unspecified),94.8
2,Nc1ncnc2c1ncn2[C@@H]1O[C@H](COS(=O)(=O)NC(=O)c2ccccc2O)[C@@H](O)[C@H]1O,< 0
3,CC[C@@H](CO)NCCN[C@@H](CC)CO,3.8
4,O=C(Nc1cnc2ccccc2c1)c1cccc(-n2cnnn2)c1,87.1
5,COCC(C)NC(=O)CSc1ncnc2sc(-c3ccccc3)cc12 (stereo unspecified),< 0
6,O=C(Nc1nnc(S)s1)c1cc(Br)ccc1Cl,< 0
7,O=C(NCCN1CCCC1)c1cc(NCCN2CCOCC2)nc2ccc(Cl)cc12,96.8
8,Brc1cncc(-c2cc(NCCCn3ccnc3)nc(-c3ccccc3)n2)c1,90.1
9,COC(=O)c1c(NC(=O)c2c(F)c(F)c(F)c(F)c2F)sc2c1CCCCC2,< 0
10,CNC(=O)C1Cc2c([nH]c3cc(Cl)ccc23)C2(CCN(CCc3ccccc3)CC2)N1 (stereo unspecified),94.4
11,COc1ccc(Cl)cc1NC(=O)CN(C)C(=O)c1cnn(-c2ccccc2)n1,98.3
12,Cc1nn(C)cc1C(C)Nc1nncc(-c2ccc(C(F)(F)F)cc2)n1 (stereo unspecified),91.7
13,COC(=O)c1ccc(F)cc1NS(=O)(=O)c1cccc(-c2cnn(Cc3ccccc3)c2)c1,< 0
14,CNC(=O)c1nn(C)c2c1C(C)(C)Cc1cnc(Nc3ccc(N4CCN(C)CC4)cc3)nc1-2,87.2
15,c1coc(CNc2nc(N3CCCCC3)nc3ccccc23)c1,67.2
16,CC(C)(C)c1cnc(NC(=O)c2ccccc2O)s1,3.99
17,c1cc(C2=NCCN2)cc(-c2cc(-c3ccc(C4=NCCN4)cc3)no2)c1,89.7
18,Cc1ccc(-c2nc(CN(Cc3ccccn3)C(C)C)cs2)o1,49.2
19,O=C([C@@H](c1ccc(Cl)cc1)c1cccnc1)N1CCN(c2ccc(C(F)(F)F)cc2)CC1,7.9
